Earlier results, collected in PubChem BioAssay AID977610.
About 3,600 (100%) of roughly 3,600 compounds were called active. The limit is not given here; nearly all actives have Ki up to about 18000 µM. So high a share suggests a set chosen from earlier hits. The list shows a part of the results.

Assay: PubChem AID 977610
Details: PDB protein-ligand complexes, literature Ki
[1] = protein: type II dehydroquinase dehydratase from Mycobacterium tuberculosis, PDB entry 4kiw unless noted

## O=C(O)c1cc(O)c(O)c(Oc2cccc([N+](=O)[O-])c2)c1
[1]
  Ki: 50 µM [protein: type II dehydroquinase dehydratase from Mycobacterium tuberculosis, PDB entry 4kij] (active)

## O=C(O)c1cc(NCc2cccc([N+](=O)[O-])c2)cc(C(=O)O)c1
[1]
  Ki: 7.5 µM (active)

## O=C(O)c1cc(OCc2cccc([N+](=O)[O-])c2)cc(C(=O)O)c1
[1]
  Ki: 140 µM [protein: type II dehydroquinase dehydratase from Mycobacterium tuberculosis, PDB entry 4kiu] (active)

## CCC(CC)O[C@@H]1CC(C(=O)O)C[C@H](N)[C@H]1NC(C)=O (some centres undefined)
[1]
  Ki: 0.017 µM [protein: neuraminidase, PDB entry 4gzt] (active)

## CCC(CC)O[C@@H]1C=C(C(=O)O)C[C@H](N)[C@H]1NC(C)=O
protein: Neuraminidase from the B/Lyon/CHU/15.216/2011 virus, PDB entry 4cpy
  Ki: 0.491 µM (active)
protein: Neuraminidase, PDB entry 4gzp
  Ki: 0.0143 µM (active)

## O[C@@H]1[C@@H](O)[C@H](O)[C@]2(O)CC[C@H]1N2
[1]
  Ki: 4600 µM [protein: Beta-glucosidase 1, PDB entry 4iie] (active)

## O=C(O)CCCC(=O)O
[1]
  Ki: 30000 µM [protein: Delta-1-pyrroline-5-carboxylate dehydrogenase, mitochondrial, PDB entry 4lh3] (active)

## O=C(O)C(O)(C(F)(F)F)C(F)(F)F
[1]
  Ki: 27 µM [protein: Mandelate racemase, PDB entry 4fp1] (active)

## O=C(CO)[C@@H](O)[C@H](O)CF
[1]
  Ki: 25 µM [protein: XYLULOSE KINASE, PDB entry 4bc5] (active)

## CC(C)CN(C[C@@H](O)[C@H](Cc1ccccc1)NC(=O)O[C@H]1CO[C@H]2OCC(F)(F)[C@H]21)S(=O)(=O)c1ccc(N)cc1
[1]
  Ki: 5.8e-06 µM [protein: HIV-1 Protease, PDB entry 4u8w] (active)

## C[C@](COC(=O)Cc1ccccc1)([C@@H](Nc1c(C=O)cc2ccccn12)C(=O)O)S(=O)O
[1]
  Ki: 0.042 µM [protein: Beta-lactamase SHV-1, PDB entry 4gd6] (active)

## OC(c1ccc(Cl)s1)(c1ccc(Cl)s1)[C@H]1CN2CCC1CC2
[1]
  Ki: 0.36 µM [protein: Choline kinase alpha, PDB entry 4da5] (active)

## CC(=O)N[C@H](Cc1ccccc1)P(O)O
[1]
  Ki: 10 µM [protein: Serine protease splA, PDB entry 3ufa] (active)

## CN(C)C[C@@H](c1ccc(O)cc1)C1(O)CCCCC1
[1]
  Ki: 235 µM [protein: Transporter(delta13 mutant), PDB entry 4mm7] (active)

## O=C(O)C[C@@]12O[C@H]3C=CCN[C@H]3[C@@H]1C(=O)N[C@H]2C(=O)O
[1]
  Ki: 210 µM [protein: Glutamate receptor 2, PDB entry 4isu] (active)

## Nc1c(F)cccc1C(=O)O
[1]
  Ki: 1090 µM [protein: Mycobacterium tuberculosis anthranilate phosphoribosyl transferase, PDB entry 4owm] (active)

## Nc1cccc(F)c1C(=O)O
[1]
  Ki: 34 µM [protein: Mycobacterium tuberculosis anthranilate phosphoribosyl transferase, PDB entry 4owo] (active)

## Cc1ncc(CO[P+](O)(O)O)c(CN=Nc2nc3ccccc3s2)c1O
[1]
  Ki: 10.4 µM [protein: Mycobaterium tuberculosis transaminase BioA, PDB entry 4mqp] (active)

## O[C@H]1[C@H](O)[C@@H](O)CN2CC[C@H](O)[C@H]12
[1]
  Ki: 6.6 µM [protein: Beta-glucosidase 1, PDB entry 4iif] (active)

## Nc1cc(F)ccc1C(=O)O
[1]
  Ki: 380 µM [protein: Mycobacterium tuberculosis anthranilate phosphoribosyl transferase, PDB entry 4n8q] (active)

## Nc1ccc(F)cc1C(=O)O
[1]
  Ki: 60 µM [protein: Mycobacterium tuberculosis anthranilate phosphoribosyl transferase, PDB entry 4own] (active)

## Nc1nc(-c2ccc(Cc3ccccc3)cc2)cs1
[1]
  Ki: 2 µM [protein: Human Leukotriene A4 Hydrolase, PDB entry 4l2l] (active)

## CCCCSC[C@H]1CN(Cc2c[nH]c3c(N)ncnc23)C[C@@H]1O
[1]
  Ki: 1.5e-06 µM [protein: 5'-methylthioadenosine/S-adenosylhomocysteine nucleosidase, PDB entry 4f3c] (active)
